The nature of experiment [1]: Primary qHTS for Huh7 cytotoxicity: counterscreen for inhibitors of MERS-S pseudotyped particle cell entry (AID 1479147). As to conditions: outcome: dose series up to 57.1 µM unless noted. (Quantitative high-throughput screening tests each substance at several concentrations.)
Experiment [2] in a line: Primary qHTS for inhibitors of MERS-S pseudo-typed particle cell entry (AID 1479149). For activity change, negative = inhibition: % is set by controls: 0 for no effect and ±100 for the full control effect. Note: nearly all actives have a fitted effect of over 60% in size. As to conditions: outcome: dose series up to 57.1 µM unless noted.
A short description of experiment [3]: Primary qHTS for Vero E6 cytotoxicity: counterscreen for inhibitors of SARS-S pseudo-typed particle cell entry (AID 1479150). As to conditions: outcome: dose series up to 57.1 µM unless noted.
The nature of experiment [4]: Cytotoxicity counterscreen for inhibitors of SARS-CoV-2 cell entry (AID 1645845). Note: nearly all actives have a fitted effect of over 50% in size. As to conditions: outcome: dose series up to 57.1 µM unless noted. An outline of the steps: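 Expi293F/hACE2 cells seeded overnight; cpd pin-transferred in DMSO, 1 h preincubation, + media, 48 h 37 C 5% CO2; ATPLite 1step luminescence; normalized to cells and no cells.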
In general terms: A counterscreen serves to expose hits that act by an unwanted route or on another target.

The nature of experiment [5]: Primary qHTS to identify inhibitors of SARS-CoV-2 cell entry (AID 1645846). Note: nearly all actives have a fitted effect of over 45% in size. As to conditions: SARS-CoV-2 pseudovirus cell entry assay, luminescence; activity change, negative = inhibition: at 57.1 µM (top of the series) unless noted. In a few lines:
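Using luciferase-reporting pseudoviruses carrying Wuhan-Hu-1 spike, the screen tracks entry into stably ACE2-expressing cells over 48 hr. Activity is expressed relative to spike particles versus particles lacking any fusion protein.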

Records with an inconclusive call do not appear. Activity calls are given as the source filed them. Calls come from the whole dose curve. Bridge positions count the residues as written; N and C are the ends. Square brackets hold non-standard residues; d marks the D form. Peptide text beside a SMILES is read from it. dPhe(4-Cl) = N[C@H](Cc1ccc(Cl)cc1)C(=O)O; d2Nal = N[C@H](Cc1ccc2ccccc2c1)C(=O)O; dCit = NC(=O)NCCC[C@@H](N)C(=O)O; d3Pal = N[C@H](Cc1cccnc1)C(=O)O

In the case of `CCCCCCCCCCCCCCCCCC(=O)NCCCC[C@H](NC(=O)CC[C@@H](NC(=O)[C@H](C)NC(=O)[C@@H](C)O[C@H]1[C@H](O)[C@@H](CO)OC(O)[C@@H]1NC(C)=O)C(N)=O)C(=O)O` (stereo partly specified), the Potency entry in experiment [1], in experiment [2], in experiment [3] and in experiment [4] was “inactive” in each case.

As for `C=CCNc1c(O)cc2c(O)c1C[C@@H](C)C[C@H](OC)[C@H](O)[C@@H](C)/C=C(/C)[C@H](OC(N)=O)[C@@H](OC)/C=C\C=C(\C)C(=O)N2`, the Potency result in experiment [1], in experiment [2], in experiment [3] and in experiment [4] was “inactive” in each case.

Consider `C[N+]1(C)CCN(CC(O)(c2ccccc2)C2CCCCC2)CC1` (stereo unspecified), for which the Potency entry in experiment [1], in experiment [2], in experiment [3] and in experiment [4] was “inactive” throughout.

Take `N=C(N)c1ccc(/C=C/c2ccc(C(=N)N)cc2O)cc1`: the Potency result in experiment [1], in experiment [2], in experiment [3] and in experiment [4] was “inactive” each time.

With `CCCCCCCCCCCCCCCC(=O)OCC(O)C1OC(=O)C(O)=C1O` (stereo unspecified), the Potency entry in experiment [1], in experiment [2], in experiment [3] and in experiment [4] was “inactive” throughout.

As for `CC[C@@H]1CCN[C@H](C(=O)N[C@@H]([C@H]2O[C@H](SC)[C@H](O)[C@@H](O)[C@H]2O)[C@H](C)Cl)C1`, the Potency result in experiment [1], in experiment [2], in experiment [3] and in experiment [4] was “inactive” in each case.

With `COC(=O)[C@H]1[C@H]2C[C@@H]3c4[nH]c5cc(OC)ccc5c4CCN3C[C@H]2C[C@@H](OC(=O)/C=C/c2cc(OC)c(OC)c(OC)c2)[C@@H]1OC`, the Potency entry in experiment [1], in experiment [2], in experiment [3] and in experiment [4] was “inactive” in each case. The activity change, negative = inhibition in experiment [5] is -22.2% [at 19 µM].

As to `Cc1ncc(COP(=O)(O)O)c(CN)c1O`, the Potency entry in experiment [1], in experiment [2], in experiment [3] and in experiment [4] was “inactive” each time.

Regarding `CC(=O)Nc1c(I)c(C(=O)N[C@H]2C(O)O[C@H](CO)[C@@H](O)[C@@H]2O)c(I)c(N(C)C(C)=O)c1I` (stereo partly specified), the Potency entry in experiment [1], in experiment [2], in experiment [3] and in experiment [4] was “inactive” in each case.

Regarding `CC(C)(C)NCC(O)c1ccc(O)c(CO)n1` (stereo unspecified), the Potency entry in experiment [1], in experiment [2], in experiment [3], in experiment [4] and in experiment [5] was “inactive” each time.

Consider `CC(=O)N[C@H](Cc1ccc2ccccc2c1)C(=O)N[C@H](Cc1ccc(Cl)cc1)C(=O)N[C@H](Cc1cccnc1)C(=O)N[C@@H](CO)C(=O)N[C@@H](Cc1ccc(O)cc1)C(=O)N[C@H](CCCNC(N)=O)C(=O)N[C@@H](CC(C)C)C(=O)N[C@@H](CCCN=C(N)N)C(=O)N1CCC[C@H]1C(=O)N[C@H](C)C(N)=O` (Ac-[d2Nal][dPhe(4-Cl)][d3Pal]SY[dCit]LRP[dA]-NH2), for which the Potency result in experiment [1], in experiment [2], in experiment [3] and in experiment [4] was “inactive” in each case. In addition, the activity change, negative = inhibition in experiment [5] is -10.8% [at 27.1 µM].

As for `CC1=C(C(=O)O)N2C(=O)[C@@H](NC(=O)[C@H](N)C3=CCC=CC3)[C@@H]2SC1`, the Potency result in experiment [1], in experiment [2], in experiment [3] and in experiment [4] was “inactive” each time. Further, the activity change, negative = inhibition in experiment [5] was -32.9%.

For the compound `CN1C(=O)C[C@@H](C(=O)N[C@@H](Cc2cnc[nH]2)C(=O)N2CCC[C@H]2C(N)=O)NC1=O`, the Potency result in experiment [1], in experiment [2], in experiment [3] and in experiment [4] was “inactive” in each case. Besides, in experiment [5], the activity change, negative = inhibition was -23.8%.

Regarding `NCCCC[C@H](NC(=O)[C@@H]1CCCN1C(=O)[C@@H]1CSSC[C@H](NC(=O)CNC(=O)CNC(=O)CN)C(=O)N[C@@H](Cc2ccc(O)cc2)C(=O)N[C@@H](Cc2ccccc2)C(=O)N[C@@H](CCC(N)=O)C(=O)N[C@@H](CC(N)=O)C(=O)N1)C(=O)NCC(N)=O` (H-GGGCYFQNCPKG-NH2; disulfide 4-9), the Potency entry in experiment [1], in experiment [2], in experiment [3] and in experiment [4] was “inactive” throughout.

On to `[Mn].[O]=[Mn][OH].[O]=[Mn][OH]`, for which the Potency result in experiment [1], in experiment [2], in experiment [3] and in experiment [4] was “inactive” in each case.

With `COc1nc2ccc(Br)cc2cc1[C@@H](c1ccccc1)[C@@](O)(CCN(C)C)c1cccc2ccccc12`, the Potency result in experiment [1], in experiment [2], in experiment [3] and in experiment [4] was “inactive” in each case.

On to `OC[C@H]1O[C@H](O[C@H]2[C@H](O)[C@@H](O)[C@H](O)O[C@@H]2CO)[C@H](O)[C@@H](O)[C@@H]1O`, for which the Potency entry in experiment [1], in experiment [2], in experiment [3] and in experiment [4] was “inactive” in each case. The activity change, negative = inhibition in experiment [5] is -20.9%.

As to `CO[C@@H]1C[C@H](O[C@H]2[C@H](C)[C@H](O[C@@H]3O[C@@H](C)C[C@@H](N(C)C)[C@H]3OC(C)=O)[C@H](C)C[C@]3(CO3)C(=O)[C@H](C)[C@H](OC(C)=O)[C@H](C)[C@H](C)OC(=O)[C@@H]2C)O[C@H](C)[C@H]1OC(C)=O`, the Potency entry in experiment [1], in experiment [2], in experiment [3] and in experiment [4] was “inactive” each time.

As to `CC1CCCC(C)N1C(=S)Nc1cccc(C(F)(F)F)c1` (stereo unspecified), the Potency result in experiment [1], in experiment [2], in experiment [3] and in experiment [4] was “inactive” each time.

Regarding `CC(=O)Oc1c(C)cc(OCC(O)CNC(C)C)c(C)c1C` (stereo unspecified), the Potency entry in experiment [1], in experiment [2], in experiment [3] and in experiment [4] was “inactive” in each case.

Regarding `COc1ccc(-c2noc(CC(=O)O)c2-c2ccc(OC)cc2)cc1`, the Potency result in experiment [1], in experiment [2], in experiment [3] and in experiment [4] was “inactive” in each case. In addition, in experiment [5], the activity change, negative = inhibition was -24.5%.

Take `CO/N=C(/C(=O)N[C@@H]1C(=O)N2C(C(=O)OC(C)OC(C)=O)=C(COC(N)=O)CS[C@H]12)c1ccco1` (stereo partly specified): the Potency result in experiment [1], in experiment [2], in experiment [3] and in experiment [4] was “inactive” each time. The activity change, negative = inhibition in experiment [5] is -14.5%.

For `Cc1oc(-c2ccccc2)nc1CCOc1ccc(CC2C(=O)NOC2=O)cc1` (stereo unspecified), the Potency entry in experiment [1], in experiment [2], in experiment [3] and in experiment [4] was “inactive” in each case. The activity change, negative = inhibition in experiment [5] is -23.4%.

As for `CCN(CC)CCOc1ccc2nc(N(C)C)sc2c1`, the Potency result in experiment [1], in experiment [2], in experiment [3] and in experiment [4] was “inactive” throughout. Besides, the activity change, negative = inhibition in experiment [5] is -8.36% [at 114 µM].

In the case of `CN(C)C(=O)NC1CCC(CCN2CCN(c3cccc(Cl)c3Cl)CC2)CC1` (stereo unspecified), the Potency entry in experiment [1], in experiment [2], in experiment [3] and in experiment [4] was “inactive” in each case. Besides, the activity change, negative = inhibition in experiment [5] was -20.6% [at 27.1 µM].

For `CC1(C)C[C@H]1C(=O)N/C(=C\CCCCSC[C@@H](N)C(=O)O)C(=O)O`, the Potency result in experiment [1], in experiment [2], in experiment [3] and in experiment [4] was “inactive” throughout. For the same compound, the activity change, negative = inhibition in experiment [5] was -28.6%.

The record behind these values is PubChem BioAssay (NCATS).
